Assay in all cases: DAPPL (digital affinity profiling via proximity ligation, sequencing); 10 mM Tris-HCl pH 7.5, 50 mM NaCl, 1 mM DTT, 4% glycerol, room temperature, 30 min; GST-TFs on glutathione beads, 16-mer random dsDNA library, 0.1% formaldehyde crosslink after washing; high values mean tight binding
What all share (details): protein: recombinant; tags: N-terminal GST; dsDNA, one strand shown

One test addresses T1, ELK1 (Homo sapiens, UniProt P19419 1-428).
T1 sequence: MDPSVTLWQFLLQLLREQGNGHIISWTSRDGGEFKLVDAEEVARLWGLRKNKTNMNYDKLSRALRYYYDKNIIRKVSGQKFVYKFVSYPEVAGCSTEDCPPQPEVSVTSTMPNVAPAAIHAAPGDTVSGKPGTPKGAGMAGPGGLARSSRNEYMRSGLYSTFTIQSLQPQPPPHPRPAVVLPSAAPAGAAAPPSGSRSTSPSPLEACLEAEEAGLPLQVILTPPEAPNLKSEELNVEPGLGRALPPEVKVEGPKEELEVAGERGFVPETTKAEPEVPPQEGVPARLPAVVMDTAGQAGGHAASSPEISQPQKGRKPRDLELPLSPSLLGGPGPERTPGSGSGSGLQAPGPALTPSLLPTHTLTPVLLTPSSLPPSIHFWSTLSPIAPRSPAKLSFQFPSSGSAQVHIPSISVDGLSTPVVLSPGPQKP
In short, it runs like this: (§1)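 Sequencing on an Illumina NextSeq500 followed washing, crosslinking with 0.1% formaldehyde, proximity ligation (BsaI/T4 ligase, 1 h, 37 °C) and PCR amplification of pools that had been incubated for 30 min at room temperature with 200 nmole of a random double-stranded 16-mer DNA library in Tris/NaCl/DTT/glycerol buffer. Each pool held DNA-barcoded human transcription factors, expressed in yeast as GST fusions and captured on glutathione beads, plus a tag-only sample. Binding signal is a hexamer's read frequency for a factor divided by its frequency in the tag-only sample.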

The target in another test is T2, ERG (Homo sapiens, UniProt P11308 1-479).
T2 sequence: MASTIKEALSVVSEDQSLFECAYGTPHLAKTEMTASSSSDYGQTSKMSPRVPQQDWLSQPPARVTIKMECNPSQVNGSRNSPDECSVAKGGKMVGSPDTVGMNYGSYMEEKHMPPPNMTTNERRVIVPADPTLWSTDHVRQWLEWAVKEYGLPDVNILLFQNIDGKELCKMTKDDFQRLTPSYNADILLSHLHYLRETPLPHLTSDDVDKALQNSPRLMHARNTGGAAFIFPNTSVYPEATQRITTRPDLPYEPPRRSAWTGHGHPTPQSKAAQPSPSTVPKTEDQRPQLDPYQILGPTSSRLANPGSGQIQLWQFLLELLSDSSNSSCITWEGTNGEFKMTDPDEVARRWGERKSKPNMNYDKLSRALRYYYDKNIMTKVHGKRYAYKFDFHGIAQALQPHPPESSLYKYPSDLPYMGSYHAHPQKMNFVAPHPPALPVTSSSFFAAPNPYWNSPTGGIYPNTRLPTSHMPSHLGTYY
In short, it runs like this:
as §1

The target in a further test is ELF1 (Homo sapiens, UniProt P32519 1-619). An outline of the steps: as §1
Chain of ELF1 (P32519 whole entry): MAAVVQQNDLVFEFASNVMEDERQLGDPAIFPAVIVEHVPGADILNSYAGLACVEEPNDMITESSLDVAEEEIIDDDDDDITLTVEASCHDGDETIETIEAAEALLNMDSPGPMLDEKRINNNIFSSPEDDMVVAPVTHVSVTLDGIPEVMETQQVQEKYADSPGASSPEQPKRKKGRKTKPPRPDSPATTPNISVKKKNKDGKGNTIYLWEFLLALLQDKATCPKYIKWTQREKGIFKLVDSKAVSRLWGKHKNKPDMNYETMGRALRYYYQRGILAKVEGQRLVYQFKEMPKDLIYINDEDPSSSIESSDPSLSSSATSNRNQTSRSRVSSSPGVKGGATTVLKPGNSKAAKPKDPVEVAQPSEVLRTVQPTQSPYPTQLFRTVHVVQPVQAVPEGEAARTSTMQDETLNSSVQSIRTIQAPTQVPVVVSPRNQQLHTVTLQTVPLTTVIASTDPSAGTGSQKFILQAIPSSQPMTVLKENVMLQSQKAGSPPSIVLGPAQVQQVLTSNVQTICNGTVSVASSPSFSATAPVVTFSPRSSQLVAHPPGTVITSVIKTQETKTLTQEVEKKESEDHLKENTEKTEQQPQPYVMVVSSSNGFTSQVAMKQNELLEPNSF
Another test has as its target T3, EHF (Homo sapiens, UniProt Q9NZC4 1-300).
T3 sequence: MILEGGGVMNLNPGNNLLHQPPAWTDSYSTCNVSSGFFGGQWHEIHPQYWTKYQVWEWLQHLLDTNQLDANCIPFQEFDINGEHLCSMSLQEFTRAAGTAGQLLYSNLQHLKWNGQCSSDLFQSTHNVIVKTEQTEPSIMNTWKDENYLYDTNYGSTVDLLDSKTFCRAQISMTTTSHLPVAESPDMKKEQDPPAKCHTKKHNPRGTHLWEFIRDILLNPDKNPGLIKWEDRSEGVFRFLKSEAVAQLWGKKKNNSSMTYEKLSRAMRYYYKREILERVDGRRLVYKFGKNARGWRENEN
An outline of the steps: as §1

A further test deals with SPIB (Homo sapiens, UniProt Q01892 1-262). In short, it runs like this:
as §1

A further test has as its target T4, ELK3 (Homo sapiens, UniProt P41970 1-407).
T4 sequence: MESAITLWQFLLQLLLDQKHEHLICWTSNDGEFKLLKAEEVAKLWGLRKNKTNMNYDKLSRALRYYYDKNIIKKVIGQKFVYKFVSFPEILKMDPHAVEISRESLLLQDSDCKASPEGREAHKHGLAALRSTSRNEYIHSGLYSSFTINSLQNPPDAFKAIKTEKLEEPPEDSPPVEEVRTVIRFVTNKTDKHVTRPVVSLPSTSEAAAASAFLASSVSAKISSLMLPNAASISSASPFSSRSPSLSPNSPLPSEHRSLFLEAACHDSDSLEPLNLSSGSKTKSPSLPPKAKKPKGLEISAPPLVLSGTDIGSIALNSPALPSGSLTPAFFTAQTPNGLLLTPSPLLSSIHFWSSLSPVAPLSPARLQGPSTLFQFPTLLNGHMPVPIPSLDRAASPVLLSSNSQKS
An outline of the steps: as §1

In the next test the target is ETV5 (Homo sapiens, UniProt P41161 1-510). In short, it runs like this: as §1
Chain of ETV5 (P41161 whole entry): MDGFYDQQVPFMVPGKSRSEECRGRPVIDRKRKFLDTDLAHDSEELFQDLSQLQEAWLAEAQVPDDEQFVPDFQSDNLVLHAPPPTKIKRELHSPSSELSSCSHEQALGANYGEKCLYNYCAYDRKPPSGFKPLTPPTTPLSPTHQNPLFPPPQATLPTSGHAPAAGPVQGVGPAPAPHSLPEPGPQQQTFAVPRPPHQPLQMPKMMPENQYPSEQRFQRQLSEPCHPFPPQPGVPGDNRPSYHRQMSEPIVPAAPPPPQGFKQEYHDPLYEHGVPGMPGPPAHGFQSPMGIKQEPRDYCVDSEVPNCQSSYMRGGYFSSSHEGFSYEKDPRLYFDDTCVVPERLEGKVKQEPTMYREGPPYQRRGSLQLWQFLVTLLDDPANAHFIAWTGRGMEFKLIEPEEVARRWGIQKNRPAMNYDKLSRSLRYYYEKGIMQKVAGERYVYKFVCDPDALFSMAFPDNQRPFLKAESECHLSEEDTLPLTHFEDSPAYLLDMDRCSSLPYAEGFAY
The target of another test is T5, SPIC (Homo sapiens, UniProt Q8N5J4 1-248).
T5 sequence: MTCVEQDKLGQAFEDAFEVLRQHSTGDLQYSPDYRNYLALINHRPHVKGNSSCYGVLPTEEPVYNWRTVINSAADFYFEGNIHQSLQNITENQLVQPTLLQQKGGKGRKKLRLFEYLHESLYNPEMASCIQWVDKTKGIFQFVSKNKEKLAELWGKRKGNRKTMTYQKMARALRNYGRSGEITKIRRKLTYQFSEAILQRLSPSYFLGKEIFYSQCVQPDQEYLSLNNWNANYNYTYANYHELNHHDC
An outline of the steps:
as §1

Another test addresses ELF4 (Homo sapiens, UniProt Q99607 1-663). In short, it runs like this: as §1
For the next test, the target named is T6, ELK4 (Homo sapiens, UniProt P28324-2 1-405).
T6 sequence: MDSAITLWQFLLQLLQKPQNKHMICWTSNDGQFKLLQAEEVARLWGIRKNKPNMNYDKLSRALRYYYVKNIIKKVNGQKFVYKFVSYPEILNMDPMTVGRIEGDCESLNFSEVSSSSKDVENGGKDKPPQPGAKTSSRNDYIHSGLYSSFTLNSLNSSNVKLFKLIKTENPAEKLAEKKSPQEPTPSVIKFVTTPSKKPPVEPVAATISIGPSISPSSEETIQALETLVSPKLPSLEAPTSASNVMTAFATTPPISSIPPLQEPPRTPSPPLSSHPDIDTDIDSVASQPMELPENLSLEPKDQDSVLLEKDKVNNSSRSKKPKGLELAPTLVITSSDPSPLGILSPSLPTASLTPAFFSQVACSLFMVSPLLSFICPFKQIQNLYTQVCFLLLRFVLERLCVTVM
In short, it runs like this:
as §1

Another test addresses ETV1 (Homo sapiens, UniProt P50549 1-477). In short, it runs like this:
as §1

For the next test, the target named is T7, ERF (Homo sapiens, UniProt P50548 1-548).
T7 sequence: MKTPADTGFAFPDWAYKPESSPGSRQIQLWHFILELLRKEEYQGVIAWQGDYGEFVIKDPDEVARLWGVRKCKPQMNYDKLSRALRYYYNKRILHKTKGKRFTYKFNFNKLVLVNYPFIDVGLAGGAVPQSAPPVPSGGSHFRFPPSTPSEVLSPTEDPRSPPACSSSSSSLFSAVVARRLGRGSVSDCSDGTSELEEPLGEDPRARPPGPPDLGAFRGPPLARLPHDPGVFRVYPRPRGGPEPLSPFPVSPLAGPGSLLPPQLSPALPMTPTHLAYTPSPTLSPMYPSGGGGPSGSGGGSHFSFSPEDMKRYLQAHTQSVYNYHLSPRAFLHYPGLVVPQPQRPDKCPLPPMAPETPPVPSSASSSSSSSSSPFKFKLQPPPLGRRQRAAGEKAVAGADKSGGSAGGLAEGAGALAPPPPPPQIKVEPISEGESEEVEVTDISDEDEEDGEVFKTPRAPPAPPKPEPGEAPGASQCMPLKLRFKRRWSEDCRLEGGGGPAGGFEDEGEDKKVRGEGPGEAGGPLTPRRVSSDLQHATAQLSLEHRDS
An outline of the steps:
as §1

In the next test the target is T8, ETV3L (Homo sapiens, UniProt Q6ZN32 1-361).
T8 sequence: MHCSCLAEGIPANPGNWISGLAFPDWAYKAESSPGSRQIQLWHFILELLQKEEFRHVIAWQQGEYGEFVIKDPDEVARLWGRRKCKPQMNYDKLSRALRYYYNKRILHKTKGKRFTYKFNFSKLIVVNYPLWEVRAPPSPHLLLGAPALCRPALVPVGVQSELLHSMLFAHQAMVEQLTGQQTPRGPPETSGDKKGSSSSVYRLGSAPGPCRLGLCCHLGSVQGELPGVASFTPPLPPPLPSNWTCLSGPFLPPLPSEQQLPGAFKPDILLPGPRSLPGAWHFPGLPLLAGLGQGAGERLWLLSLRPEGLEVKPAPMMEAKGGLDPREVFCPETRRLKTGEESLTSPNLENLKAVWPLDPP
In short, it runs like this:
as §1

The target in a further test is T9, ETS2 (Homo sapiens, UniProt P15036 1-469).
T9 sequence: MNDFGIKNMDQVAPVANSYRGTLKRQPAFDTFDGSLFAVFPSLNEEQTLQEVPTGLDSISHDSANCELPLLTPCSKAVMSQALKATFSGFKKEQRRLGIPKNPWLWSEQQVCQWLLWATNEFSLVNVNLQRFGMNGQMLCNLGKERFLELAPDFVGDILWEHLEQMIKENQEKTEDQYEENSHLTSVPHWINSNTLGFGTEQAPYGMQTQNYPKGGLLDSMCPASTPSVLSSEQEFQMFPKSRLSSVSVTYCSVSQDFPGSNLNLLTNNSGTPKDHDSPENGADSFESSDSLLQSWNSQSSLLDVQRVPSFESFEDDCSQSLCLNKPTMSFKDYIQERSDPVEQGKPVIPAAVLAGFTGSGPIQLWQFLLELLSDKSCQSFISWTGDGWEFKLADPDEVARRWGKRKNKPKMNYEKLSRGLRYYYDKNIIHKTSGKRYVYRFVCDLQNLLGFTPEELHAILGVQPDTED
In short, it runs like this: as §1

For the next test, the target named is T10, SPDEF (Homo sapiens, UniProt O95238 1-335).
T10 sequence: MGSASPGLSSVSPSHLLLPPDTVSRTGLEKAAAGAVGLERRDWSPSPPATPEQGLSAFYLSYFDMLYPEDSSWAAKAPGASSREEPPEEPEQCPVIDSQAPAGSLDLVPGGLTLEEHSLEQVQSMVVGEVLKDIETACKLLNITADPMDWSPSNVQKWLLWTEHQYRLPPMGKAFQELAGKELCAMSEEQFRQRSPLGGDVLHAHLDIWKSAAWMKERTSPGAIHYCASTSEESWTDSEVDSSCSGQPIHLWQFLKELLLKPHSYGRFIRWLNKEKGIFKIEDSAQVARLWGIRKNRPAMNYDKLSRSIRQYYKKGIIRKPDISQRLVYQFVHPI
In short, it runs like this:
as §1

Another test concerns the target T11, ETV7 (Homo sapiens, UniProt Q9Y603 1-341).
T11 sequence: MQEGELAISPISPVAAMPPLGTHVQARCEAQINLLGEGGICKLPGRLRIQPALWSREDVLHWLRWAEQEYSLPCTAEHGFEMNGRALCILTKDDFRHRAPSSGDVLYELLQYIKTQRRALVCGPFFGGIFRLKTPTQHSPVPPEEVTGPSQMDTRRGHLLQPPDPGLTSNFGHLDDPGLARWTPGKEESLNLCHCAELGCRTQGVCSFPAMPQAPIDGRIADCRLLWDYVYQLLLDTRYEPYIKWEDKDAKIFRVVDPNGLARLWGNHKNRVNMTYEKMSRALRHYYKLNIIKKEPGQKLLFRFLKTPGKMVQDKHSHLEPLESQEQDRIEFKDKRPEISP
In short, it runs like this: as §1

A further test has as its target T12, ETV3 (Homo sapiens, UniProt P41162-2 1-143).
T12 sequence: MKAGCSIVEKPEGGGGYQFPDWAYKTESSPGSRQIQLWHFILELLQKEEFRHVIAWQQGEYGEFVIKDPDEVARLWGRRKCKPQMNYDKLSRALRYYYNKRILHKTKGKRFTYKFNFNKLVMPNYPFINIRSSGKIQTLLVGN
An outline of the steps:
as §1

A further test concerns the target ETV6 (Homo sapiens, UniProt P41212 1-452). In short, it runs like this: as §1

Chain of ELF4 (Q99607 whole entry): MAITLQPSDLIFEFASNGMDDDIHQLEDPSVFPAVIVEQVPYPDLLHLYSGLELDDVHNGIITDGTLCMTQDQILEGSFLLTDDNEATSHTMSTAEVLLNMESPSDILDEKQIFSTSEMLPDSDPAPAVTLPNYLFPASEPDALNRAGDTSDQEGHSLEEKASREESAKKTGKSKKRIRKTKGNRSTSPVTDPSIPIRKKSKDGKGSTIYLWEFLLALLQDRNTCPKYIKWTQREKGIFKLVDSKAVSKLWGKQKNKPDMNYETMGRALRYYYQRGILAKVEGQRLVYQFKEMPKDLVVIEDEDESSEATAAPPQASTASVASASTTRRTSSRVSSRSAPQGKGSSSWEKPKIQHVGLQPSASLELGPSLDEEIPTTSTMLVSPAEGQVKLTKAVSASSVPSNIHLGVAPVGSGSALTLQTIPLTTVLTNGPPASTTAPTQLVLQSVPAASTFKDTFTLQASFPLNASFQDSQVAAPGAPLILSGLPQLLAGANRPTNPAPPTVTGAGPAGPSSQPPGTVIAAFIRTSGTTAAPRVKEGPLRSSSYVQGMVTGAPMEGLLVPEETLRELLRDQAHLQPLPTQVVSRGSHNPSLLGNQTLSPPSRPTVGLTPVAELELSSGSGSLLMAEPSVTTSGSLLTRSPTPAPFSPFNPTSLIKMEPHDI
Chain of SPIB (Q01892 whole entry): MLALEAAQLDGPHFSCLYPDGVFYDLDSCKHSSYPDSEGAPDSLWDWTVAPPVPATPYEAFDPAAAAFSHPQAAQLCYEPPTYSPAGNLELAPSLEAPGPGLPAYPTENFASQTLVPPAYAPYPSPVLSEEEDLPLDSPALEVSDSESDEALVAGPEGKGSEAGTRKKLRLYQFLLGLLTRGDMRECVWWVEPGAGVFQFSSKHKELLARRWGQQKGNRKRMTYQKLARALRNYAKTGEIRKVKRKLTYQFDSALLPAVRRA
Chain of ETV6 (P41212 whole entry): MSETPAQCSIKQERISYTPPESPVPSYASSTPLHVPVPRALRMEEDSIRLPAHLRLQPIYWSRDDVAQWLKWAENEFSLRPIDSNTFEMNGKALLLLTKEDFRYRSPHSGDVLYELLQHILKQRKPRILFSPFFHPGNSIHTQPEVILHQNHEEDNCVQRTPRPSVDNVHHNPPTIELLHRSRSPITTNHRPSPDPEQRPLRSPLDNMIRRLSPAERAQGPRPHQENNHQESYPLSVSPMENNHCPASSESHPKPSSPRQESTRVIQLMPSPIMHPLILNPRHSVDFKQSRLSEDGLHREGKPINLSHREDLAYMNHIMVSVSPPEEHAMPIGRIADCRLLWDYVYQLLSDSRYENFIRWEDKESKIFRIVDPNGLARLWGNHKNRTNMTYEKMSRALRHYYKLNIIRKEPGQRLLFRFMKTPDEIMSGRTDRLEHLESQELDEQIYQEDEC
Chain of ETV1 (P50549 whole entry): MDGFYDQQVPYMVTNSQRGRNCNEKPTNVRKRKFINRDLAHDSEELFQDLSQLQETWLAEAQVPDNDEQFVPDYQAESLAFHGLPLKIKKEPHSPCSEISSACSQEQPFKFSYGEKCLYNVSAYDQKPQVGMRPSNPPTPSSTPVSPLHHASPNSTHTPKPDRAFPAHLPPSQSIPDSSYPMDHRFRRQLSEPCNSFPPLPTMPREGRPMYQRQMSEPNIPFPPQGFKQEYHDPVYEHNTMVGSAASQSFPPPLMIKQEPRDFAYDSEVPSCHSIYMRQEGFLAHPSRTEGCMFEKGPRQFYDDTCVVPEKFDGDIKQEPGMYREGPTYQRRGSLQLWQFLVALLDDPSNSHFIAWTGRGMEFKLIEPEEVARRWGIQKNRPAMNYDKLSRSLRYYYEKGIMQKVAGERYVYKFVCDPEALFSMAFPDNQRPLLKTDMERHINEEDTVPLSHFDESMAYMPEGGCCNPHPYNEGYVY

On to TGTTGT, for which the binding signal with ELK1 is 1.15 fold enrichment (6-mer frequency, TF over GST control); with ERG, 1.08 fold enrichment (6-mer frequency, TF over GST control); with ELF1 it was 1.13 fold enrichment (6-mer frequency, TF over GST control); with EHF it was 1.09 fold enrichment (6-mer frequency, TF over GST control); with SPIB, 1.12 fold enrichment (6-mer frequency, TF over GST control); with ELK3 it was 1.05 fold enrichment (6-mer frequency, TF over GST control). In addition, the binding signal was 1.08 fold enrichment (6-mer frequency, TF over GST control) in the test with ETV5; 1.23 fold enrichment (6-mer frequency, TF over GST control) in the test with SPIC; 1.11 fold enrichment (6-mer frequency, TF over GST control) in the test with ELF4; 1.24 fold enrichment (6-mer frequency, TF over GST control) with ELK4; 1.2 fold enrichment (6-mer frequency, TF over GST control) with ETV1; 1.02 fold enrichment (6-mer frequency, TF over GST control) with ERF. The binding signal was 1.15 fold enrichment (6-mer frequency, TF over GST control) with ETV3L; 1.05 fold enrichment (6-mer frequency, TF over GST control) with ETS2; 1.21 fold enrichment (6-mer frequency, TF over GST control) with SPDEF; 1.14 fold enrichment (6-mer frequency, TF over GST control) with ETV7; 1.14 fold enrichment (6-mer frequency, TF over GST control) with ETV3; 1.11 fold enrichment (6-mer frequency, TF over GST control) in the test with ETV6.

The values are drawn from paper PMC7862700, “An all-to-all approach to the identification of sequence-specific readers for epigenetic DNA modifications on cytosine”.
